Experimental data taken from PubChem BioAssay (Tox21).
Values without a mark were called inactive. Records with an inconclusive call do not appear. Where a call stands in place of a potency, no number is given. Calls of active or inactive are those of the source. Unless noted, calls come from the whole dose curve; as a rule, active = well fitted curve in the direction sought with a large enough effect in the repeat runs; inconclusive = weak or mixed curves; inactive = no such curve, though single readings can be large; an effect the other way counts as inactive or inconclusive.

Key:
[1] = qHTS assay to identify small molecule agonists of the estrogen receptor alpha (ER-alpha) signaling pathway in the presence of an antagonist - cell viability counter screen (AID 1259386);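 note: series mostly up to about 92 µM; cells exposed to compounds for 22 h at 37 °C before the viability read; nearly all actives have a fitted effect of over 30% in size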
Method in brief: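 Cytotoxicity was measured in parallel with the ERE-luciferase agonist screen, in the same wells. The cells were VM7Luc4E2, which endogenously express ER-alpha, and treatment was with compounds plus 10.0nM ICI-182,780 for 22hr.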

[2] = target: Progesterone receptor (Homo sapiens) (UniProt P06401); experiment: qHTS assay to identify small molecule agonists of the progesterone receptor (PR) signaling pathway (AID 1346784; calls by dose curve; note: nearly all actives have a fitted effect of over 30% in size)
Sequence of Progesterone receptor (Homo sapiens) (P06401 whole entry, looked up): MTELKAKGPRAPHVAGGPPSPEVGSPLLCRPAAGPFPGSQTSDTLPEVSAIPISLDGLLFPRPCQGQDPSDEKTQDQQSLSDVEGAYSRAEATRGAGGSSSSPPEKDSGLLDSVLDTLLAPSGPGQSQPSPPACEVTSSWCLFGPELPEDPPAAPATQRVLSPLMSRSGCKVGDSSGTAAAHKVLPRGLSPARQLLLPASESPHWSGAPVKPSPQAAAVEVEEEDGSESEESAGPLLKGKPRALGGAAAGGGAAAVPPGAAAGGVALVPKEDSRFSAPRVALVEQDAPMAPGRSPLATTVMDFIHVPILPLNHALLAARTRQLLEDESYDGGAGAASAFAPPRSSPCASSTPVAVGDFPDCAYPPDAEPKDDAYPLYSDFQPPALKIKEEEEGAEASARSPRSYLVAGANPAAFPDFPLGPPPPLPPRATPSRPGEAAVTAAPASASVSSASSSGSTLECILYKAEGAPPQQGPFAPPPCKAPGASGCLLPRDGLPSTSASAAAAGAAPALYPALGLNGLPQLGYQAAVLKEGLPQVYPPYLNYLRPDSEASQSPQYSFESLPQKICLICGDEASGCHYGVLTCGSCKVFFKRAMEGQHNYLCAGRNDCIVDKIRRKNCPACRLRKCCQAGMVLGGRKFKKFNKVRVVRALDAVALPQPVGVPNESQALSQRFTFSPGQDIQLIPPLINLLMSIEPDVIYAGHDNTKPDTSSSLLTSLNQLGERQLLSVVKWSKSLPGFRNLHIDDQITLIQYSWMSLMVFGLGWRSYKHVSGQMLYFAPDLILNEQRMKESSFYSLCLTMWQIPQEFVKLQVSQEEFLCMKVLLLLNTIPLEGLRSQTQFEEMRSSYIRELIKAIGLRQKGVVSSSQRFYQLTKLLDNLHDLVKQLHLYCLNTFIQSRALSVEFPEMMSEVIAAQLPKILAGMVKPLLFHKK
Method in brief: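 PR-UAS-bla HEK 293T cells carrying a UAS-driven beta-lactamase reporter were seeded in medium with 2% charcoal-stripped FBS, preincubated 6 hr at 37C, then exposed to compounds in DMSO for 16 hr; agonism was read by LiveBLAzer B/G FRET fluorescence.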

[3] = target: Progesterone receptor (Homo sapiens) (UniProt P06401); experiment: qHTS assay to identify small molecule antagonists of the progesterone receptor (PR) signaling pathway (AID 1346795; active = well fitted inhibition curve with a large enough effect in the signal ratio in the repeat runs, not every such curve was filed as active; the % refers to the signal ratio; note: potency is the fitted concentration of half-maximal effect)
Method in brief: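 PR-UAS-bla HEK293T cells carrying a UAS-driven beta-lactamase reporter were plated in medium with 2% charcoal-stripped FBS and rested 6 hr at 37C. Compounds were added with 1 nM R5020 (final) for 16 hr, then FRET substrate loaded 2 hr at room temperature.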

[4] = qHTS assay to identify small molecule agonists of the progesterone receptor (PR) signaling pathway - cell viability counter screen (AID 1346799; calls by dose curve; note: nearly all actives have a fitted effect of over 45% in size)
Method in brief: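 PR-UAS-bla HEK293T cells, 3,000 per well in medium with 2% charcoal-stripped FBS, were preincubated 6 hr at 37C, then exposed to compounds for 16 hr; viability was read as CellTiter-Glo luminescence after 30 min at room temperature.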

[5] = qHTS assay to identify small molecule antagonists of the TGF-beta/Smad signaling pathway - cell viability counter screen (AID 1346824); note: nearly all actives have a fitted effect of over 50% in size
Method in brief: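 Cytotoxicity counter-screen run in the same wells as the beta-lactamase Smad reporter read: CellTiter-Glo luminescence after 30 min at room temperature. HEK 293T SBE-bla cells had 5 hr compound exposure at 37 C with TGF-beta1 (0.25 ng/mL stock).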

[6] = qHTS assay to identify small molecule agonists of the TGF-beta/Smad signaling pathway - cell viability counter screen (AID 1346829); note: top concentration of the series differs between compounds; nearly all actives have a fitted effect of over 45% in size
Method in brief: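 CellTiter-Glo luminescence readout; SBE-bla HEK 293T cells, overnight plating, compound 5 hr at 37 C/5% CO2, then bla substrate 2 hr RT, then CellTiter-Glo 30 min RT.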

[7] = qHTS assay to identify small molecule agonists of the TGF-beta/Smad signaling pathway (AID 1346859; active = well fitted activation curve with a large enough effect in the signal ratio in the repeat runs, not every such curve was filed as active; the % refers to the signal ratio; note: series mostly up to about 77 µM)
Method in brief: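 HEK 293T cells stably carrying a beta-lactamase reporter driven by the Smad binding element were seeded overnight, exposed to DMSO-dissolved compounds for 5 hr at 37 C, 5% CO2, then loaded with FRET substrate for 2 hr at room temperature.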

[8] = target: Thyrotropin-releasing hormone receptor (Homo sapiens) (UniProt P34981); experiment: qHTS assay to identify small molecule antagonists of the thyrotropin-releasing hormone receptor (TRHR) signaling pathway (AID 1346877; active = well fitted inhibition curve with a large enough effect in the repeat runs, not every such curve was filed as active; note: series mostly up to about 51 µM)
Sequence of Thyrotropin-releasing hormone receptor (Homo sapiens) (P34981 whole entry, looked up): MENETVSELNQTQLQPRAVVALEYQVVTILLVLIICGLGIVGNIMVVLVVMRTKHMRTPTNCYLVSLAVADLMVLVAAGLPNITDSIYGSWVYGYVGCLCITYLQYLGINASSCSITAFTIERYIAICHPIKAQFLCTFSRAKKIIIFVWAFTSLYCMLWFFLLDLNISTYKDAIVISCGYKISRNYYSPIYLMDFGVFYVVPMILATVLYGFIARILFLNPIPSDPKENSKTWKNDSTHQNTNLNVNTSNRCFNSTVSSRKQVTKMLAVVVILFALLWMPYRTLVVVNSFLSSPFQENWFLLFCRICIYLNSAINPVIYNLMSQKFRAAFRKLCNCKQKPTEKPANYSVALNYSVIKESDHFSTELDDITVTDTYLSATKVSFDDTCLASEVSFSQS
Method in brief: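 Antagonism is measured as suppression of the calcium response to 1 nM TRH in TRHR-HEK293 cells that have been dye-loaded for 2 h at 37 °C after overnight plating. Each compound is tested at 15 concentrations in triplicate.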

[9] = target: Thyrotropin-releasing hormone receptor (Homo sapiens) (UniProt P34981); experiment: qHTS assay to identify small molecule agonists of the thyrotropin-releasing hormone receptor (TRHR) signaling pathway (AID 1346891; calls by dose curve; note: series mostly up to about 58 µM)
Method in brief: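 TRHR-expressing HEK293 cells were plated 18 h at 37 °C/5% CO2, loaded with calcium dye 2 h at 37 °C, then given compound in DMSO; fluorescence was read kinetically for 3 min at 1 s intervals.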

[10] = Human pregnane X receptor (PXR) small molecule agonists, qHTS cell viability counter screen (AID 1346977); note: nearly all actives have a fitted effect of over 50% in size
Method in brief: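 PXR-Luc HepG2 cells in medium with 5% charcoal-stripped FBS were pre-incubated 5hr, then exposed to compounds for 24hr at 37C. Viability was read in the same wells by CellTiter-Fluor fluorescence, reagent added after 23hr with a 1hr incubation.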

[11] = Caspase-3/7 induction in CHO-K1 cells by small molecules, qHTS cell viability counter screen (AID 1346979); note: nearly all actives have a fitted effect of over 35% in size
Method in brief: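 Wild-type CHO-K1 cells were seeded at 1,500 per well, rested 5hr at 37 C, then exposed to compounds in DMSO. After 16hr, CellTiter-Fluor reagent was added and fluorescence read 1hr later as the viability measure.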

[12] = Caspase-3/7 induction in CHO-K1 cells by small molecules, qHTS assay (AID 1346980); note: nearly all actives have a fitted effect of over 15% in size
Method in brief: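 Luminescent Caspase-Glo 3/7 read (30min, room temperature) quantified apoptosis induction. Cells were wild-type CHO-K1, treated with compound for 17hr at 37 C and 5% CO2.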

[13] = Caspase-3/7 induction in HepG2 cells by small molecules, qHTS cell viability counter screen (AID 1346981); note: series mostly up to about 92 µM; nearly all actives have a fitted effect of over 30% in size
Method in brief: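 Cell viability is measured as a cytotoxicity counter screen alongside the Caspase-Glo 3/7 readout in identical wells. Wild-type HepG2 cells are treated with test compounds for 16 hr at 37 C before CellTiter-Fluor addition and a 1-hr incubation.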

[14] = target: Nuclear receptor subfamily 1 group I member 2 (Homo sapiens) (UniProt O75469); experiment: Human pregnane X receptor (PXR) small molecule agonists, qHTS assay (AID 1346982); note: nearly all actives have a fitted effect of over 35% in size; note: potency is the fitted concentration of half-maximal effect
Sequence of Nuclear receptor subfamily 1 group I member 2 (Homo sapiens) (O75469 whole entry, looked up): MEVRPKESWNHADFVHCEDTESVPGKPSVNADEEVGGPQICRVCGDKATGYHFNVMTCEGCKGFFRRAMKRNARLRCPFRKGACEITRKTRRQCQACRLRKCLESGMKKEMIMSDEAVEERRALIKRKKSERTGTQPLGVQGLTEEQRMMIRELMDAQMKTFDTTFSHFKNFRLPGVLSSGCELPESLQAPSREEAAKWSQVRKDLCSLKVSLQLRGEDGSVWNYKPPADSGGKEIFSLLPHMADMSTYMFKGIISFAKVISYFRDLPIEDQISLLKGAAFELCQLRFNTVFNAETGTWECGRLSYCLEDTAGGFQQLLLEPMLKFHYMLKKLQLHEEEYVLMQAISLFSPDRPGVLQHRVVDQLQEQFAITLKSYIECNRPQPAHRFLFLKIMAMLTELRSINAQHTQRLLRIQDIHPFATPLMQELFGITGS
Method in brief: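 Cells: HepG2 stably carrying PXR-Luc. Medium held 5% charcoal-stripped FBS. Compounds in DMSO added after 5 hr plating, incubated 24 hr, then luminescence quantified with ONE-Glo.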

[15] = target: Nuclear receptor subfamily 1 group I member 2 (Rattus norvegicus) (UniProt Q9R1A7); experiment: Rat pregnane X receptor (rPXR) activation by small molecules, qHTS assay (AID 1346983); details: rPXR luciferase reporter cells, One-Glo luminescence, 24 h; max activation: stronger effect = higher value; note: nearly all actives have a fitted effect of over 20% in size
Sequence of Nuclear receptor subfamily 1 group I member 2 (Rattus norvegicus) (Q9R1A7 whole entry, looked up): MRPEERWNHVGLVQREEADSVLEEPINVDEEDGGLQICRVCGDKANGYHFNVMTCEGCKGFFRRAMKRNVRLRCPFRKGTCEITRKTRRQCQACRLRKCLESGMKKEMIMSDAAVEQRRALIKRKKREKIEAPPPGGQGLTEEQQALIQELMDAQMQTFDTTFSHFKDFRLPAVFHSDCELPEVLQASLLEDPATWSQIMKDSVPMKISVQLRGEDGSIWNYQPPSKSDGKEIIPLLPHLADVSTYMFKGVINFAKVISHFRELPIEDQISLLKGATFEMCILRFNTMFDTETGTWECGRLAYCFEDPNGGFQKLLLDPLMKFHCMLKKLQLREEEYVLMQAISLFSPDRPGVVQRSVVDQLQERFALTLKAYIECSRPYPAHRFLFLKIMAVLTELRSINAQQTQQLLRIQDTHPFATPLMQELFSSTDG
Method in brief: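 Luminescent readout (One-Glo luciferase, 30 min room temperature) followed 24 hr compound treatment at 37 C of rPXR cells plated 2,000 per well and preincubated 5hr; qHTS format with compounds delivered in DMSO.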

[16] = target: Nuclear receptor subfamily 1 group I member 2 (Homo sapiens) (UniProt O75469); experiment: CYP3A4 induction through human pregnane X receptor (PXR) by small molecules, qHTS assay (AID 1346984); note: nearly all actives have a fitted effect of over 40% in size
Method in brief: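 Quantitative HTS in DPX-2 cells, i.e. HepG2 transfected with PXR response element and CYP3A4-promoter luciferase. Compounds in DMSO incubated 24hr at 37C; then P450-Glo CYP3A4 substrate, 3uM final, 3hr; One-Glo luminescence.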

[17] = target: Nuclear receptor subfamily 1 group I member 2 (Homo sapiens) (UniProt O75469); experiment: Human pregnane X receptor (PXR) activation by small molecules, qHTS assay (AID 1346985); note: nearly all actives have a fitted effect of over 40% in size
Method in brief: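 DPX-2 cells (HepG2 co-transfected with a PXR response element and a CYP3A4-promoter luciferase construct) were seeded at 2,000 per well, rested 5 hr at 37C, then exposed to DMSO-dissolved compounds for 24 hr. Activation was read as luciferase luminescence.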

[18] = target: Acetylcholinesterase (Homo sapiens) (UniProt P22303); experiment: Acetylcholinesterase (AChE) small molecule antagonists: colormetric cell-based qHTS assay (AID 1347395; calls by dose curve; note: nearly all actives have a fitted effect of over 30% in size; note: potency is the fitted concentration of half-maximal effect)
Sequence of Acetylcholinesterase (Homo sapiens) (P22303 whole entry, looked up): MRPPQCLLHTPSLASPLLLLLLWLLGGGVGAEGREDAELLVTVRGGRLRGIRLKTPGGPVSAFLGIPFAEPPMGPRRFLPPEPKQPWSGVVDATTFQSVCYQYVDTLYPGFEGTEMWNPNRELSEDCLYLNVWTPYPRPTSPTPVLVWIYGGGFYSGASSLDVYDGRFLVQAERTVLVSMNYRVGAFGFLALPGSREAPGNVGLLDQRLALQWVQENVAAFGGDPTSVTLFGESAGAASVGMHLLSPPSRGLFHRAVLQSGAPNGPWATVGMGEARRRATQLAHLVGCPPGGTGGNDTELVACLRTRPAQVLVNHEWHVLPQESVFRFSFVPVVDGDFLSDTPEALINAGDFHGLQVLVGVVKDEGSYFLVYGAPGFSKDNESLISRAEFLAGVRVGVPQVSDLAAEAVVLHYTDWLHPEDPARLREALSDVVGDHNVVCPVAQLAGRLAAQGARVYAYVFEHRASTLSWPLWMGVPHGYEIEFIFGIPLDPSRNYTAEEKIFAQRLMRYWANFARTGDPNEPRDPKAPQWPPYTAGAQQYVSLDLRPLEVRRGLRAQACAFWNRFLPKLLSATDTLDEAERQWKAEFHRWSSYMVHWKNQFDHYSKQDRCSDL
Method in brief: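 SH-SY5Y cells, plated overnight at 37 C, were exposed to compounds for 30 min at 37 C and 5% CO2. Acetylthiocholine plus DTNB was then added, and thiocholine from endogenous AChE was quantified colorimetrically after 90 min at 37 C.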

[19] = Caspase-3/7 induction in HepG2 cells by small molecules, qHTS assay (AID 1346978); note: nearly all actives have a fitted effect of over 15% in size
Method in brief: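 Caspase-3/7 induction was measured by Caspase-Glo 3/7 luminescence (30 min, room temperature) after a 17 hr compound exposure of wild-type HepG2 cells seeded at 2,000 per well and pre-incubated 5 hr.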

[20] = qHTS assay to identify small molecule antagonists of the progesterone receptor (PR) signaling pathway - cell viability counter screen (AID 1346798); note: series mostly up to about 92 µM; nearly all actives have a fitted effect of over 50% in size
Method in brief: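 PR-UAS-bla HEK293T cells in medium with 2% charcoal-stripped FBS were treated with compounds plus R5020 for 16 hr at 37C. Cell viability was then read by CellTiter-Glo luminescence after 30 min at room temperature in the same wells.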

Row | SMILES | Potency [1] | Potency [2] | Potency [3] | Potency [4] | Potency [5] | outcome [6] | outcome [7] | outcome [8] | outcome [9] | Potency [10] | Potency [11] | Potency [12] | Potency [13] | Potency [14] | max activation [15] [%] | Potency [16] | Potency [17] | Potency [18] | Potency [19] | Potency [20]
1 | c1cc2c(c(N3CCNCC3)c1)OCCO2 | inactive | inactive | inactive | inactive | inactive | inactive | inactive | inactive | inactive | inactive | inactive | inactive | inactive | inactive | 6.77 | inactive | inactive | inactive | – | –
2 | Cc1ccccc1CO[C@@H]1C[C@@]2(C(C)C)CC[C@]1(C)O2 | inactive | inactive | inactive | inactive | – | inactive | inactive | inactive | inactive | inactive | inactive | inactive | inactive | inactive | – | – | – | inactive | inactive | –
3 | CC(C)CC(N(C)C)C1(c2ccc(Cl)cc2)CCC1 (stereo not drawn) | inactive | inactive | inactive | – | inactive | inactive | inactive | inactive | inactive | inactive | inactive | inactive | inactive | inactive | -2.56 | inactive | inactive | – | inactive | –
4 | Fc1cc(Br)ccc1CBr | inactive | inactive | inactive | inactive | inactive | inactive | inactive | inactive | inactive | inactive | – | inactive | inactive | inactive | – | – | – | – | – | –
5 | CCCSP(=O)(OCC)Oc1ccc(Br)cc1Cl (stereo not drawn) | inactive | inactive | 11.8 µM (active) | – | inactive | inactive | inactive | inactive | inactive | inactive | inactive | inactive | inactive | 29.7 µM (active) | – | – | – | 6.88 µM (active) | inactive | –
6 | Cc1nc(N)nc(N)n1 | inactive | inactive | inactive | inactive | – | inactive | inactive | inactive | inactive | – | inactive | inactive | inactive | inactive | – | – | – | inactive | inactive | –
7 | CCC1(c2ccccc2)C(=O)N=C(O)NC1=O (stereo not drawn) | inactive | inactive | inactive | – | inactive | inactive | inactive | inactive | inactive | inactive | inactive | inactive | inactive | 53 µM (active) | – | – | – | inactive | inactive | –
8 | OC(Cn1cncn1)(c1ccc(F)cc1)c1ccccc1F (stereo not drawn) | inactive | inactive | inactive | inactive | inactive | inactive | inactive | inactive | inactive | inactive | inactive | inactive | inactive | inactive | – | – | – | inactive | – | –
9 | C[N+](C)=CCl | inactive | inactive | inactive | inactive | inactive | inactive | inactive | inactive | inactive | – | inactive | inactive | inactive | inactive | – | – | – | inactive | – | –
10 | CN(N=O)C(N)=O | inactive | inactive | inactive | inactive | inactive | inactive | inactive | inactive | inactive | – | inactive | inactive | inactive | inactive | – | – | – | inactive | inactive | –
11 | CC(C)NCC(O)c1ccc(N)c(C#N)c1 (stereo not drawn) | inactive | inactive | inactive | inactive | inactive | inactive | inactive | – | – | inactive | inactive | inactive | inactive | – | – | – | – | inactive | – | –
12 | CCOP(=S)(Oc1cnc(C(C)(C)C)nc1)OC(C)C (stereo not drawn) | inactive | inactive | inactive | inactive | inactive | inactive | inactive | – | – | inactive | inactive | inactive | inactive | 24.3 µM (active) | – | – | – | – | inactive | –
13 | NC(=S)C(N)=S | inactive | inactive | inactive | – | inactive | inactive | inactive | – | – | inactive | inactive | inactive | inactive | inactive | – | – | – | inactive | inactive | –
14 | CNNC | inactive | inactive | – | inactive | inactive | inactive | inactive | inactive | inactive | – | inactive | inactive | inactive | inactive | – | – | – | inactive | inactive | inactive
15 | CCCSP(=S)(OCC)Oc1ccc(Cl)cc1Cl (stereo not drawn) | inactive | inactive | – | – | inactive | inactive | inactive | inactive | inactive | inactive | inactive | inactive | inactive | 30.6 µM (active) | – | – | – | inactive | inactive | inactive
16 | CC1(C)CON(Cc2ccccc2Cl)C1=O | inactive | inactive | – | inactive | – | inactive | inactive | inactive | inactive | inactive | inactive | inactive | inactive | 68.6 µM (active) | – | – | – | inactive | inactive | inactive
17 | CCN(CC)c1nc(C)cc(OP(=S)(OC)OC)n1 | inactive | inactive | – | inactive | inactive | inactive | inactive | inactive | inactive | inactive | – | inactive | inactive | inactive | – | – | – | – | inactive | inactive
